Common to all, as to experiment: DAPPL (digital affinity profiling via proximity ligation, sequencing); 10 mM Tris-HCl pH 7.5, 50 mM NaCl, 1 mM DTT, 4% glycerol, room temperature, 30 min; GST-TFs on glutathione beads, 16-mer random dsDNA library, 0.1% formaldehyde crosslink after washing; high values mean tight binding
The target in one assay is T1, FEV (Homo sapiens, UniProt Q99581 1-238).
T1 sequence: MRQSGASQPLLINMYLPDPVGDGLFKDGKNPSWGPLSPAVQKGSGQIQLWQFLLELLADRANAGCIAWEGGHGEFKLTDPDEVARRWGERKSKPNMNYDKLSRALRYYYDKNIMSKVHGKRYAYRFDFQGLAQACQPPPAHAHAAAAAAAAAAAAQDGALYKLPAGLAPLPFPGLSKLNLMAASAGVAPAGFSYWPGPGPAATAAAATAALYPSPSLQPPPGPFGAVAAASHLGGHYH
To be noted: protein: recombinant; tags: N-terminal GST; dsDNA, one strand shown. The method in brief:
(§1)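 After expression in yeast as GST fusions, human transcription factors were bound to glutathione beads, DNA-barcoded and mixed with a tag-only sample. The pools were incubated with 200 nmole of a 16-mer random double-stranded DNA library in Tris/NaCl/DTT/glycerol buffer (30 min, room temperature), washed and crosslinked with 0.1% formaldehyde. Proximity ligation with BsaI/T4 ligase ran for 1 h at 37 °C, before PCR amplification and sequencing on an Illumina NextSeq500. Binding signal is a hexamer's read frequency for a factor divided by its frequency for the tag-only sample.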

The target of another assay is ETV5 (Homo sapiens, UniProt P41161 1-510). The conditions noted are these: protein: recombinant; tags: N-terminal GST; dsDNA, one strand shown. The method in brief: as §1
The target of a further assay is HSF1 (Homo sapiens, UniProt Q00613 1-529). The conditions noted are these: protein: recombinant; tags: N-terminal GST; chain copies: 3; dsDNA, one strand shown. The method in brief: as §1
The target in the next assay is T2, SPIC (Homo sapiens, UniProt Q8N5J4 1-248).
T2 sequence: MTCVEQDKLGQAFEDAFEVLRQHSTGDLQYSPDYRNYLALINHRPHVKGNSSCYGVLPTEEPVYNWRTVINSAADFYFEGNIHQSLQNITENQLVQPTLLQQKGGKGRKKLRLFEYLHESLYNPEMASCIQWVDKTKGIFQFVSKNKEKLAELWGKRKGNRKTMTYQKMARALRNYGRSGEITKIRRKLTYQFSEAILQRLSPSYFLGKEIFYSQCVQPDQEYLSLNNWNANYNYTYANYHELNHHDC
The conditions noted are these: protein: recombinant; tags: N-terminal GST; dsDNA, one strand shown. The method in brief: as §1

The next assay deals with ELF4 (Homo sapiens, UniProt Q99607 1-663). The conditions noted are these: protein: recombinant; tags: N-terminal GST; dsDNA, one strand shown. The method in brief: as §1
The next assay concerns the target T3, ELK4 (Homo sapiens, UniProt P28324-2 1-405).
T3 sequence: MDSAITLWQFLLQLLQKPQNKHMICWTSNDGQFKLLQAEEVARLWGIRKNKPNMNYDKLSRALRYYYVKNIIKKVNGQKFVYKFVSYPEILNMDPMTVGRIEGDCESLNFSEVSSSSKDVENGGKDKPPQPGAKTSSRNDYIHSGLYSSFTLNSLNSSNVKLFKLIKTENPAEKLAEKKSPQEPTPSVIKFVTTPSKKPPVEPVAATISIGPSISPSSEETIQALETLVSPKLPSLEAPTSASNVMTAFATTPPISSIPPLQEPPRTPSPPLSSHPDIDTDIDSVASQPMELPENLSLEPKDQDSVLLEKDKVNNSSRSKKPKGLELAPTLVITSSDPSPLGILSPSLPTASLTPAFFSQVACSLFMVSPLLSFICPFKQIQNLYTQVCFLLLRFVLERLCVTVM
The conditions noted are these: protein: recombinant; tags: N-terminal GST; dsDNA, one strand shown. The method in brief:
as §1

The target in the next assay is T4, ETV2 (Homo sapiens, UniProt O00321 1-342).
T4 sequence: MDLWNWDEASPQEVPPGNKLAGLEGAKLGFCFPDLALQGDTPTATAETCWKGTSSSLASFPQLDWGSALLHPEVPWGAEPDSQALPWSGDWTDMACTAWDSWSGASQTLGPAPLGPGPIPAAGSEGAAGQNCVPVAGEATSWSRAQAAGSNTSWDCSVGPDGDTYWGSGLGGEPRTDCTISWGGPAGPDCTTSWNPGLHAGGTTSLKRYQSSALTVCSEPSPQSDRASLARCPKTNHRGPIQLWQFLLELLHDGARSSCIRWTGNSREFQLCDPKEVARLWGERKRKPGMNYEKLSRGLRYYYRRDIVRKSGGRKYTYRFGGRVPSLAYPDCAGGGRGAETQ
To be noted: protein: recombinant; tags: N-terminal GST; dsDNA, one strand shown. The method in brief:
as §1

In another assay the target is T5, ELF3 (Homo sapiens, UniProt P78545 1-371).
T5 sequence: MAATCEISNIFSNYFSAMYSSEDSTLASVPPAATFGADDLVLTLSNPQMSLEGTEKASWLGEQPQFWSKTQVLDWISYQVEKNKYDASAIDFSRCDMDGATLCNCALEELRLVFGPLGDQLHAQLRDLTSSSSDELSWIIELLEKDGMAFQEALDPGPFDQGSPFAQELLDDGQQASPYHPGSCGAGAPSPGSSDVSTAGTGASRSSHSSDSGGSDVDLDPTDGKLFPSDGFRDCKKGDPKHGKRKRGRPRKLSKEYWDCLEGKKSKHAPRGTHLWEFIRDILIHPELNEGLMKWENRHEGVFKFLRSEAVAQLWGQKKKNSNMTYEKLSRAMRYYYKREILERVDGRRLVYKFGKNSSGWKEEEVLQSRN
To be noted: protein: recombinant; tags: N-terminal GST; dsDNA, one strand shown. The method in brief:
as §1

The target in a further assay is CRX (Homo sapiens, UniProt O43186 1-299). The conditions noted are these: protein: recombinant; tags: N-terminal GST; dsDNA, one strand shown. The method in brief: as §1
The next assay deals with ETV1 (Homo sapiens, UniProt P50549 1-477). To be noted: protein: recombinant; tags: N-terminal GST; dsDNA, one strand shown. The method in brief: as §1
The next assay has as its target T6, ERF (Homo sapiens, UniProt P50548 1-548).
T6 sequence: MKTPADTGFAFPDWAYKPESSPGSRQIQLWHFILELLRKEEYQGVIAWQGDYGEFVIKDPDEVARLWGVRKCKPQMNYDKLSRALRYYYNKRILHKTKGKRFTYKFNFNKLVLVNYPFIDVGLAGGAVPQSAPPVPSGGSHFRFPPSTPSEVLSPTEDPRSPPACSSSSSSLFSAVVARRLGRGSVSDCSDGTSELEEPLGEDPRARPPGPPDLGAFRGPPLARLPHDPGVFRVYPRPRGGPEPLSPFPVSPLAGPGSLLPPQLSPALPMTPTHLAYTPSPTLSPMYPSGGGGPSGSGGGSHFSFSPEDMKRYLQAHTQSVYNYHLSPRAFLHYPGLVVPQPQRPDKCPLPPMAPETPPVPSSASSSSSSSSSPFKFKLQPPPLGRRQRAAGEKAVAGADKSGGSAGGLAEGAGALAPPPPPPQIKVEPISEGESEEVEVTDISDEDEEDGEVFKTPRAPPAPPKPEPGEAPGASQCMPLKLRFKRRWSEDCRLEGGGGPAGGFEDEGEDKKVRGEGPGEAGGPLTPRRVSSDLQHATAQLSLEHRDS
To be noted: protein: recombinant; tags: N-terminal GST; dsDNA, one strand shown. The method in brief:
as §1

A further assay concerns the target T7, ETV3L (Homo sapiens, UniProt Q6ZN32 1-361).
T7 sequence: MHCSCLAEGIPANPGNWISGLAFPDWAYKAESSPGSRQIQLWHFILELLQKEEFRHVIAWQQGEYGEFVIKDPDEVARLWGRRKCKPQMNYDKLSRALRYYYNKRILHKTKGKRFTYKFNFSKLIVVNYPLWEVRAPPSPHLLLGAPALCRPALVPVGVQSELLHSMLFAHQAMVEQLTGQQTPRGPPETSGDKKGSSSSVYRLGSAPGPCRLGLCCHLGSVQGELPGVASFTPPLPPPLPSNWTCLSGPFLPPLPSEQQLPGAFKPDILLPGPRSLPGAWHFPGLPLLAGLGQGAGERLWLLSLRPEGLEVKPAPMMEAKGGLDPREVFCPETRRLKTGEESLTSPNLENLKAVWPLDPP
The conditions noted are these: protein: recombinant; tags: N-terminal GST; dsDNA, one strand shown. The method in brief:
as §1

A further assay has as its target T8, ETS2 (Homo sapiens, UniProt P15036 1-469).
T8 sequence: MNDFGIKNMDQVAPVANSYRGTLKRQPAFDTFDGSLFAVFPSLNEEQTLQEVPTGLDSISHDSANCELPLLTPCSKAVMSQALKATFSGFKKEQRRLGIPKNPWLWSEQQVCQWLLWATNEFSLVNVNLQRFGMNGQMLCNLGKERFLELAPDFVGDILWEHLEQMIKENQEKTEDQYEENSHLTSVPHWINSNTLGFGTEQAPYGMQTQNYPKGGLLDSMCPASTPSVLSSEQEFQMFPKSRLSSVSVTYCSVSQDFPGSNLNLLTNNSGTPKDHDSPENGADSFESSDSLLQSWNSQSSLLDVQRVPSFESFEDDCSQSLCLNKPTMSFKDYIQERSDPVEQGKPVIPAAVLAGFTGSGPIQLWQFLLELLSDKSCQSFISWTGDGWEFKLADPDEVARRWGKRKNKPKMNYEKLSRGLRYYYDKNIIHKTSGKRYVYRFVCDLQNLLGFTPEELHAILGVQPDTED
The conditions noted are these: protein: recombinant; tags: N-terminal GST; dsDNA, one strand shown. The method in brief: as §1

The target in another assay is T9, SPDEF (Homo sapiens, UniProt O95238 1-335).
T9 sequence: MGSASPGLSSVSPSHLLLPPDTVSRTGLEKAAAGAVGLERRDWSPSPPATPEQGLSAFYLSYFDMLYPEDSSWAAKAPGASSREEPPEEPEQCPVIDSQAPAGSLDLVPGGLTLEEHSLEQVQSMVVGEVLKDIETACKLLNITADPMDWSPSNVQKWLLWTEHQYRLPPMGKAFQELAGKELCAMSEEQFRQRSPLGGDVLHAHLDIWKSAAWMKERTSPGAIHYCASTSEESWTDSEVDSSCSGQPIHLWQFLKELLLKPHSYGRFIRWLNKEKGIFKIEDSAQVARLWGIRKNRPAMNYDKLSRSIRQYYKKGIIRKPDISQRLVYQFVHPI
To be noted: protein: recombinant; tags: N-terminal GST; dsDNA, one strand shown. The method in brief:
as §1

The next assay has as its target T10, ETV7 (Homo sapiens, UniProt Q9Y603 1-341).
T10 sequence: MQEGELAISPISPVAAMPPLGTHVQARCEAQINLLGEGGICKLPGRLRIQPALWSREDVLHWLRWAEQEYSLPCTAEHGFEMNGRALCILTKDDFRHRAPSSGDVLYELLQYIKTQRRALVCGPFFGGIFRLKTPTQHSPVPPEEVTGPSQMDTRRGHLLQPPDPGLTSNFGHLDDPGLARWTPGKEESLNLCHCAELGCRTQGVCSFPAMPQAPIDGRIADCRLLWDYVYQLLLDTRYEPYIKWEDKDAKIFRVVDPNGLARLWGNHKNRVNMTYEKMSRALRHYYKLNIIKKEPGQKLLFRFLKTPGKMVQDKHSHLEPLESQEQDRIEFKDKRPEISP
To be noted: protein: recombinant; tags: N-terminal GST; dsDNA, one strand shown. The method in brief: as §1

Another assay addresses T11, ELF5 (Homo sapiens, UniProt Q9UKW6-2 1-255).
T11 sequence: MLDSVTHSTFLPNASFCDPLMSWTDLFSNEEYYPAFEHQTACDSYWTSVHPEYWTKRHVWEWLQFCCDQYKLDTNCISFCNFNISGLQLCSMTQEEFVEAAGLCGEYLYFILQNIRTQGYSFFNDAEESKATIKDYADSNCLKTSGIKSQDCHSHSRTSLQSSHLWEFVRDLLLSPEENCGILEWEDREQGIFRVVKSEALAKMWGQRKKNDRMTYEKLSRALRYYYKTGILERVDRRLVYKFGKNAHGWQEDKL
The conditions noted are these: protein: recombinant; tags: N-terminal GST; dsDNA, one strand shown. The method in brief:
as §1

The next assay addresses T12, ETV3 (Homo sapiens, UniProt P41162-2 1-143).
T12 sequence: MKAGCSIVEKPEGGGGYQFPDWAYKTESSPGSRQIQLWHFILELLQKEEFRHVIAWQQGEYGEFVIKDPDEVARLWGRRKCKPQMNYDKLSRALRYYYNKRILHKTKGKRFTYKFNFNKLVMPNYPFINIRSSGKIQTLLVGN
To be noted: protein: recombinant; tags: N-terminal GST; dsDNA, one strand shown. The method in brief:
as §1

The target in a further assay is ETV6 (Homo sapiens, UniProt P41212 1-452). The conditions noted are these: protein: recombinant; tags: N-terminal GST; dsDNA, one strand shown. The method in brief: as §1

Results on one sequence are retold here after paper PMC7862700, “An all-to-all approach to the identification of sequence-specific readers for epigenetic DNA modifications on cytosine”.

Sequence of ETV6 (P41212 whole entry): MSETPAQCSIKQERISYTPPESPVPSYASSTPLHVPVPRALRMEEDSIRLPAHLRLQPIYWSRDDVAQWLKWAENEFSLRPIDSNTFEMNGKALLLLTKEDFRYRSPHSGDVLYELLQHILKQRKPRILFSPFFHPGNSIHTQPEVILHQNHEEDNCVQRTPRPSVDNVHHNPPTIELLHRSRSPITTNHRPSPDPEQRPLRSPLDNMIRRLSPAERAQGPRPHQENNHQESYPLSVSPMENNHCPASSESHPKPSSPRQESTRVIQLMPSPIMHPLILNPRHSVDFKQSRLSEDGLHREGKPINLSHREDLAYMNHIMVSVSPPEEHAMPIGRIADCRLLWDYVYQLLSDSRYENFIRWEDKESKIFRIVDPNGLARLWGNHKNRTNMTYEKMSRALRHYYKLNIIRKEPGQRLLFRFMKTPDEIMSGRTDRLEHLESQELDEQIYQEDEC
Sequence of ELF4 (Q99607 whole entry): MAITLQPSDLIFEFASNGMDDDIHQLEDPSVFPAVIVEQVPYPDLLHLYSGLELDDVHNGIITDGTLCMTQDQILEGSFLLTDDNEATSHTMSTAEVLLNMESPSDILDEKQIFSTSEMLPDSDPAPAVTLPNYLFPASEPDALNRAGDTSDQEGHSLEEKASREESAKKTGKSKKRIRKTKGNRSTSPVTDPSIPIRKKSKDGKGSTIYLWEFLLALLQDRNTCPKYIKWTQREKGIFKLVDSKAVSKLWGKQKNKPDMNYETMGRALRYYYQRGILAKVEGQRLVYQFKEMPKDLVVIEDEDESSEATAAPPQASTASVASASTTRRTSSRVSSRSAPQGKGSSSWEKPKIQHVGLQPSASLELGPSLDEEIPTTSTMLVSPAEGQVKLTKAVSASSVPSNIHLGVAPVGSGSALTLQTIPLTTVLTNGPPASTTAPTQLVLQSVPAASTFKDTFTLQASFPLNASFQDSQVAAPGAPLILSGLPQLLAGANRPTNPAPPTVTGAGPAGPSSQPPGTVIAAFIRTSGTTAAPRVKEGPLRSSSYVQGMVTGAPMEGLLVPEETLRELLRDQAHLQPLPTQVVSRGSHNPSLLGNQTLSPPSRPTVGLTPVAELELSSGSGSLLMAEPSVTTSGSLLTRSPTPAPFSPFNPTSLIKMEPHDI
Sequence of ETV1 (P50549 whole entry): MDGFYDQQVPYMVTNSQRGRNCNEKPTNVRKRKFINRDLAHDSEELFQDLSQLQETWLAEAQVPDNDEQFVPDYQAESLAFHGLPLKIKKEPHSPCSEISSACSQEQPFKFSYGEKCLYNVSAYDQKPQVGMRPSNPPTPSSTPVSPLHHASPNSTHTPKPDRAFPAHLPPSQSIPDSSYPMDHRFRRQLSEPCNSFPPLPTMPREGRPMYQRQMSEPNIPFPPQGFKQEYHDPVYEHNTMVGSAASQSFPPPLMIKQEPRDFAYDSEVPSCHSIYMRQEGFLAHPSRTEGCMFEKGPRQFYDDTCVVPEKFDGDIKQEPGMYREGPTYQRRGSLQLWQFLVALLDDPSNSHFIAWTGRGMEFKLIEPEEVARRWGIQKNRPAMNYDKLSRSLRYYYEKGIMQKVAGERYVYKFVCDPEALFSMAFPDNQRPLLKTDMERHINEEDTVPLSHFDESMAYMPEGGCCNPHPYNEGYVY
Sequence of HSF1 (Q00613 whole entry): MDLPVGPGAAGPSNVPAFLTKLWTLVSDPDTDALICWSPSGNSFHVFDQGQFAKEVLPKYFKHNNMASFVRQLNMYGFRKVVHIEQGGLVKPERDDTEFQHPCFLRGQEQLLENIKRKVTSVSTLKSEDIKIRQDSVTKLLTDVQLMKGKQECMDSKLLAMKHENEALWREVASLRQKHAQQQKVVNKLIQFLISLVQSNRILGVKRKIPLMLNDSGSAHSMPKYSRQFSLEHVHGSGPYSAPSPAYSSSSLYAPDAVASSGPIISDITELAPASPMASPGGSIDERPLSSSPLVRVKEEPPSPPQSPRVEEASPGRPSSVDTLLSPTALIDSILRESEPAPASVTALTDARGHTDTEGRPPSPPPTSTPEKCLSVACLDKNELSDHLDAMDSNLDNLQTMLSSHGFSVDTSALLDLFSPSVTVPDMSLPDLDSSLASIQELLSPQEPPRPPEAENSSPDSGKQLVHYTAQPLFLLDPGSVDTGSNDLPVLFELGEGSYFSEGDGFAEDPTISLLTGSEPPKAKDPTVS
Sequence of CRX (O43186 whole entry): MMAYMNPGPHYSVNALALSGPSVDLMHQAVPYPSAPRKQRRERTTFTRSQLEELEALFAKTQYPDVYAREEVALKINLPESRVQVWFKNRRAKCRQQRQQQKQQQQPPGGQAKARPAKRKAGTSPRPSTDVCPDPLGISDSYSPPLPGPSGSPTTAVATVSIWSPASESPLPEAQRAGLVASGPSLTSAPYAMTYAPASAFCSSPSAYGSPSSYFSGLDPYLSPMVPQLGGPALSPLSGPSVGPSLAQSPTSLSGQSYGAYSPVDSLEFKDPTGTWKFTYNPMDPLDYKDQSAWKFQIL
Sequence of ETV5 (P41161 whole entry): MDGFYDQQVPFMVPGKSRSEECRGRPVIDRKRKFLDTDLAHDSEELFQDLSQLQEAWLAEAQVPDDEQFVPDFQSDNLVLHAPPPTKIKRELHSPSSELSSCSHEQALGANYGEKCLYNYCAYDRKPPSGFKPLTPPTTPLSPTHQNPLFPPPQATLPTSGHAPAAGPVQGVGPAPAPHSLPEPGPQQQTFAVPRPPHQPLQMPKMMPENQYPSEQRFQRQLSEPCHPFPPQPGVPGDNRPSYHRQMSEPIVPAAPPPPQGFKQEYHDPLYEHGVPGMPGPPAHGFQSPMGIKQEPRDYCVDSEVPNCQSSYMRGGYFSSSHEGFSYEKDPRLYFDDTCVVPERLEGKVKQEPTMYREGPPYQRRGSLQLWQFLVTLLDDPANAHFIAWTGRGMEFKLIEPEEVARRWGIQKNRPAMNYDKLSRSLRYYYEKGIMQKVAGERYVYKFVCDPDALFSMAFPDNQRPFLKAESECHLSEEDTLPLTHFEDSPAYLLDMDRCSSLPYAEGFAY

CTCATG: the binding signal in the assay with FEV is 1.27 fold enrichment (6-mer frequency, TF over GST control); in the assay with ETV5 it was 1.28 fold enrichment (6-mer frequency, TF over GST control); in the assay with HSF1, 1.04 fold enrichment (6-mer frequency, TF over GST control); with SPIC it was 1.35 fold enrichment (6-mer frequency, TF over GST control); with ELF4, 1.19 fold enrichment (6-mer frequency, TF over GST control); with ELK4, 1.28 fold enrichment (6-mer frequency, TF over GST control). Further, the binding signal with ETV2 is 1.24 fold enrichment (6-mer frequency, TF over GST control); in the assay with ELF3, 1.2 fold enrichment (6-mer frequency, TF over GST control); in the assay with CRX it was 1.05 fold enrichment (6-mer frequency, TF over GST control); with ETV1 it was 1.29 fold enrichment (6-mer frequency, TF over GST control); in the assay with ERF, 1.18 fold enrichment (6-mer frequency, TF over GST control); in the assay with ETV3L, 1.22 fold enrichment (6-mer frequency, TF over GST control). The binding signal with ETS2 was 1.21 fold enrichment (6-mer frequency, TF over GST control); with SPDEF, 1.18 fold enrichment (6-mer frequency, TF over GST control); with ETV7, 1.18 fold enrichment (6-mer frequency, TF over GST control); with ELF5, 1.19 fold enrichment (6-mer frequency, TF over GST control); with ETV3, 1.22 fold enrichment (6-mer frequency, TF over GST control); with ETV6 it was 1.17 fold enrichment (6-mer frequency, TF over GST control).
